PubChem BioAssay (NCI)
The panel holds about 79,000 compounds, 15% with a hit somewhere; the sample as a whole holds those more often. A number with no mark means an inactive call. Activity calls are given as the source filed them. No stated cut-off is given here; in the data, active means growth inhibition above about 70%; inactive means the rest.

Columns and labels:
[1] = NCI Yeast Anticancer Drug Screen. Data for the rad50 strain (AID 155);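 further: 0% = growth of vehicle-only cultures of the same strain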; conditions: S. cerevisiae rad50 strain growth inhibition, active compounds read high
Method in brief: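 Readout: growth inhibition relative to vehicle-treated cultures. Compound exposure was carried out in a genetically defined yeast strain deficient in DNA damage repair.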

[2] = NCI Yeast Anticancer Drug Screen. Data for the mec2-1 strain (AID 157); conditions: S. cerevisiae mec2-1 strain, active compounds read high
Method in brief: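 Vehicle-treated cultures served as reference for growth inhibition of compound-exposed mec2-1 yeast.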

[3] = NCI Yeast Anticancer Drug Screen. Data for the sgs1 mgt1 strain (AID 161);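 further: 0% = growth of cultures given vehicle only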; conditions: S. cerevisiae sgs1 mgt1 strain, active compounds read high
Method in brief: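 Genetically altered yeast, compound exposure, growth inhibition relative to vehicle.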

[4] = NCI Yeast Anticancer Drug Screen. Data for the cln2 rad14 strain (AID 165);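 further: 0% = growth equal to vehicle treated cultures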; conditions: S. cerevisiae cln2 rad14 strain, active compounds read high
Method in brief: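 Each compound was tested on cln2 rad14 yeast. Inhibition of growth was calculated against vehicle-exposed controls.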

[5] = NCI Yeast Anticancer Drug Screen. Data for the bub3 strain (AID 167); conditions: S. cerevisiae bub3 mutant strain, active compounds read high
Method in brief: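 Readout: yeast growth inhibition, expressed relative to vehicle-only wells. The test organism is a mutant strain from a panel with lesions in DNA repair or checkpoint genes.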

[6] = NCI Yeast Anticancer Drug Screen. Data for the mlh1 rad18 strain (AID 175); conditions: S. cerevisiae mlh1 rad18 strain growth inhibition, active compounds read high
Method in brief: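 Vehicle-treated cultures served as the reference for growth inhibition in a yeast strain carrying DNA damage repair alterations exposed to each compound.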

[7] = at 5.0 µM (retest, dose inferred, filed as 0.5)
[8] = at 50.0 µM (retest, dose inferred, filed as 5.0)

SMILES | growth inhibition [1, 7] | growth inhibition [1, 8] | growth inhibition ([1]; at 50.0 µM) | growth inhibition [2, 7] | growth inhibition [2, 8] | growth inhibition ([2]; at 50.0 µM) | growth inhibition [3, 7] | growth inhibition [3, 8] | growth inhibition ([3]; at 50.0 µM) | growth inhibition [4, 7] | growth inhibition [4, 8] | growth inhibition ([4]; at 50.0 µM) | growth inhibition [5, 7] | growth inhibition [5, 8] | growth inhibition ([5]; at 50.0 µM) | growth inhibition [6, 7] | growth inhibition [6, 8] | growth inhibition ([6]; at 50.0 µM)
Cc1ccc(N2C(=O)CSC2=S)cc1Br | 7% | 46% | 95.1% (active) | 3% | 11% | 93% (active) | 4% | 49% | 94.9% (active) | -1% | -11% | 31.9% | -2% | 24% | 77.5% (active) | 3% | 64% | 95.2% (active)
Clc1ccc(SSc2ccc(Cl)cn2)nc1 | 5% | 69% | 78.2% (active) | 6% | 96% (active) | 96.3% (active) | 17% | 96% (active) | 57.9% | -4% | 51% | 20.6% | -3% | 97% (active) | 82.8% (active) | 11% | 92% (active) | 81.1% (active)
CC(C)CCN1CCC2(CCCCC2)CC1 | 4% | 1% | 40.5% | 5% | -6% | 24.1% | 6% | 0% | 51.3% | 7% | -5% | 88.3% (active) | 2% | -3% | 59.5% | 5% | 3% | 66.3%
COc1ccc(OC)c2c1C=CC(Br)=CC2 | 33% | 33% | 55.1% | 24% | 24% | 27% | 26% | 26% | 45.5% | 6% | 6% | 15.4% | 19% | 19% | 40.8% | 30% | 30% | 39.5%
COC(O)C12OC3CO[Si](C(C)C)(C(C)C)O[Si](C(C)C)(C(C)C)OC3C1Oc1nc(=O)ccn12 (stereo not given) | 10% | 98% (active) | 88.7% (active) | 13% | 99% (active) | 91.7% (active) | -25% | 98% (active) | 86.5% (active) | 1% | 97% (active) | 86.7% (active) | -4% | 98% (active) | 87.5% (active) | 15% | 98% (active) | -69.8%
O=[N+]([O-])c1ccc(Sc2c3ccccc3nc3ccccc23)nc1 | 94% (active) | 99% (active) | 98.3% (active) | 82% (active) | 99% (active) | 97.5% (active) | 62% | 99% (active) | 97.7% (active) | 83% (active) | 98% (active) | 96.7% (active) | 49% | 99% (active) | 96.5% (active) | 66% | 99% (active) | 97.2% (active)
COc1c([N+](=O)[O-])cc(-c2ccccc2)cc1[N+](=O)[O-] | -4% | 89% (active) | 69.9% | 10% | 98% (active) | 65.3% | 14% | 93% (active) | 77.8% (active) | -2% | 58% | 67.5% | 5% | 63% | 74.2% (active) | 26% | 96% (active) | 83.2% (active)
O=[N+]([O-])c1ccc(O)c(C=Nc2ccccc2)c1 | -114% | 31% | 74.3% (active) | -50% | -21% | 69.5% | -51% | 0% | 64% | -57% | -6% | 79.5% (active) | -71% | -41% | 54.6% | -96% | -16% | 82.8% (active)
Cc1ccc(S(=O)(=O)S/C(=N\c2ccccn2)Nc2ccccn2)cc1 | 75% (active) | 21% | 38.9% | 72% (active) | 32% | 39.9% | 90% (active) | 5% | 58.6% | 14% | 16% | 3% | 95% (active) | 11% | 14% | 85% (active) | 29% | 52.1%
NNc1cccc(C(F)(F)F)c1 | 19% | 90% (active) | 83.7% (active) | -41% | 54% | 79.5% (active) | -16% | 28% | 88.5% (active) | 13% | 55% | 50.1% | -1% | 97% (active) | 88% (active) | 34% | 93% (active) | 83.5% (active)
